Assay outcomes (PubChem BioAssay)
esBAF inh = blocks esBAF chromatin remodeling in mouse ES cells. Bmi1-luciferase knock-in reporter, 24 h; 100% = twice the neutral-well signal. reporter increase, % at 12.5 µM. actives 2% (n = 350,000); in the data active means activation above about 40%; inconclusive means no clear call, values can overlap the other calls;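 further: a rise in the Bmi1 reporter signal indicates esBAF inhibition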
MITF TRPM1 HTS = MITF TRPM1 promoter activation in melanoma cells; SK-MEL-5 TRPM1-promoter luciferase, 24 h; % of positive control, neutral wells = 0; actives 0.75% (n = 300,000); activation, % at 12.5 µM;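 active means mean activation of at least 80% with every replicate also reaching 80%; inconclusive means mean reaches 80% but some replicate falls short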
AHR act = activators of human aryl hydrocarbon receptor | actives 2.5% (n = 320,000) | activation, % at 5 µM | AHR-responsive luciferase reporter cells, luminescence | AID 2796 | P35869; in the data active means activation above about 47%
Target sequence (P35869 whole entry, looked up): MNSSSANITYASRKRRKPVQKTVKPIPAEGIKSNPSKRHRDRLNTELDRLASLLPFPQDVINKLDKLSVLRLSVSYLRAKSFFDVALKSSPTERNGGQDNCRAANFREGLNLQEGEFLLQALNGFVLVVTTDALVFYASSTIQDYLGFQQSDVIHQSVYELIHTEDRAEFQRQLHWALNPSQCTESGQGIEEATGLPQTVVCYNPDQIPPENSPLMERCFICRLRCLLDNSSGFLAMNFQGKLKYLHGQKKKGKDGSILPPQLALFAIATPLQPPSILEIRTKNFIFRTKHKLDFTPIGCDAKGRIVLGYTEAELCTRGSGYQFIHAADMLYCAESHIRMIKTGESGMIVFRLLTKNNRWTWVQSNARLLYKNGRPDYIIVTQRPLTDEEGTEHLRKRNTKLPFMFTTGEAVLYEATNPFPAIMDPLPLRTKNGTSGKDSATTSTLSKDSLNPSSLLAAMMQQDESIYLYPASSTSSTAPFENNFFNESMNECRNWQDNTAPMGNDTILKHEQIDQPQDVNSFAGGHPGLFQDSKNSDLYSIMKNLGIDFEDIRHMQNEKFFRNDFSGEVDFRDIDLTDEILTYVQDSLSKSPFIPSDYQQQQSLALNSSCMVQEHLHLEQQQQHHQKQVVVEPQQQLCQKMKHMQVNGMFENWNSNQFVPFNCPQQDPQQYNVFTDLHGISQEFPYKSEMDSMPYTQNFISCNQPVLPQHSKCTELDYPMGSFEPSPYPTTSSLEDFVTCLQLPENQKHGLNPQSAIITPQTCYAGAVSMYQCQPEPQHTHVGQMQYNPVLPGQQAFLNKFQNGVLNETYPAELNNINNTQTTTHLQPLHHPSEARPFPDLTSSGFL
GAA850 FXN act = increases GAA850 frataxin promoter reporter activity | HEK293 lucGAA850 FXN promoter luciferase reporter, 24 h; percent of 10 µM SAHA response | activation, % at 6 µM | actives 0.56% (n = 360,000);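 active means activation above the average of all compounds screened plus 3 SD, cutoff fixed separately per campaign, cut at about 7.5% in these data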
Wnt act = activators of Wnt/beta-catenin signaling; Wnt/beta-catenin reporter cell assay, activator, plate reader; activation, % at 9.35 µM; actives 1.2% (n = 300,000); in the data active means activation above about 30%, passing the limit was not always enough; inconclusive means no clear call, values can overlap the other calls
A number is an active result; – = inactive; ? = inconclusive; · = no result given. Rows were chosen to be rich in hits. Some 4.2% of all compounds tested hit in one or more screens of this group.

SMILES | esBAF inh | MITF TRPM1 HTS | AHR act | GAA850 FXN act | Wnt act
CC(C)CNC(=O)C(=O)N/N=C/c1cccs1 | – | – | – | – | –
Cc1cc(C)nc(NC(=O)c2cnc3sccn3c2=O)n1 | – | · | 70.4 | – | –
Cc1ccc(-n2cc(-c3ccccc3)[nH]c2=O)cc1F | 50 | 113 | – | – | –
O=S(=O)(Nc1nc2ccccc2nc1N1CCc2ccccc2C1)c1ccc(Br)cc1 | · | – | – | – | ·
COc1ccccc1Nc1nc(-c2cccnc2)cs1 | 44.1 | – | – | – | –
O=C(NCC(=O)N1CCCC1)c1ccccc1F | 48 | – | – | – | –
O=C(N/N=C/c1cccs1)c1cc(-c2cccc3ccccc23)n[nH]1 | · | – | 48.1 | – | ·
C[C@H]1CN([C@@H](C)CO)C(=O)Cc2cc(NS(C)(=O)=O)ccc2O[C@@H]1CN(C)Cc1ccc(C(=O)O)cc1 | – | · | · | · | ·
COc1ccc(-n2ncc3c(NCc4cccnc4)ncnc32)cc1 | 55 | – | – | – | 43
Cc1ccc(-c2csc(NCCc3nc4cc(Cl)c(Cl)cc4n3CCCO)n2)cc1 | – | – | – | – | –
Cc1noc(C)c1NC(=O)N(C)C[C@@H]1OCCCC[C@@H](C)Oc2ccc(NC(=O)NC3CCCCC3)cc2C(=O)N([C@H](C)CO)C[C@H]1C | – | · | · | · | ·
O=C(NC1CCCCC1)c1ccc(-c2ccccc2[N+](=O)[O-])o1 | 89 | – | 59 | – | –
CCCCOc1ccc(C(=O)Nc2ccc(C)cc2[N+](=O)[O-])cc1 | · | – | – | – | –
Fc1ccc(OCc2cc(-c3ccccc3)no2)cc1 | 56.7 | 100.4 | – | – | –
CCc1ccc(OCC(=O)NC2CCCCC2)c(Br)c1 | ? | 101.1 | – | – | –
Cn1nnnc1SCC(=O)Nc1ccc2c(c1)OCCO2 | – | – | – | – | –
COc1ccc(-n2ncc3c(NCC(C)C)ncnc32)cc1 | · | – | – | – | ·
CCOc1ccc(S(=O)(=O)Nc2ccc(C(=O)NNC(=O)c3ccncc3)cc2)cc1 | · | – | – | – | –
C[C@H](CO)N1C[C@H](C)[C@@H](CN(C)Cc2cccnc2)Oc2ncc(-c3ccncc3)cc2C1=O | – | · | · | · | ·
COCC(=O)Nc1ccc2c(c1)OC[C@H](C)N(Cc1ccccn1)C[C@@H](C)[C@H](OC)CN(C)C2=O | – | · | · | · | ·
Cc1ccc(/C=c2/sc3n(c2=O)CCCN=3)o1 | 53.0 | · | – | – | ·
O=C(Nc1ccccc1F)Nc1ccccc1N1CCCCC1 | – | – | – | – | 47
O=[N+]([O-])c1cccc(-c2nc(-c3ccccn3)no2)c1 | · | · | 68 | – | –
Cc1cc(C)c(C(N)=O)c(Nc2cccc(Cl)c2C)n1 | – | – | – | – | –
O=C(C[C@H]1CC[C@@H]2[C@H](COC[C@@H](O)CN2C(=O)Nc2ccc(C(F)(F)F)cc2)O1)NCC1CC1 | – | · | · | · | ·
SMILES | esBAF inh | MITF TRPM1 HTS | AHR act | GAA850 FXN act | Wnt act
Cc1nc(Nc2ccccc2)sc1C(=O)Nc1ccccc1 | · | – | – | – | –
COc1ccc(C(=O)Nc2ccc3c(c2)C(=O)N(C)C[C@H](OC)[C@H](C)CN[C@@H](C)CO3)cc1 | – | · | · | · | ·
Cc1ccc2nc(Cl)c(/C=C/C(=O)c3ccco3)cc2c1 | 50 | · | – | – | –
CCOC(=O)c1ccc(-c2ccc(CO)o2)cc1 | – | · | – | – | 45
Cc1cc(C(=O)COC(=O)c2ccc(NC(=O)CC#N)cc2)c(C)n1CC(F)(F)F | 62 | · | · | – | –
Cc1ccc2oc(C(=O)N(Cc3ccncc3)CC3CCCO3)c(C)c2c1 (configuration not stated) | 58 | – | – | – | –
COc1ccc(/C=N/N=C2/SCC(=O)N2Cc2ccccc2)cc1 | · | · | – | – | 56
COc1cc(OC)cc(C(=O)NC(=S)NCCc2ccccc2)c1 | – | – | 69 | – | –
CC(C)(C)NC(=O)C(=O)N/N=C/c1cccs1 | 45.6 | · | – | – | –
Cc1c(N=C2Nc3cccc4cccc2c34)c(=O)n(-c2ccccc2)n1C | – | – | 90.5 | – | –
Cc1cc(-n2c(SCC(=O)NCc3cccs3)nc3n[nH]c(C)c3c2=N)ccc1Cl | · | – | 69.6 | – | ·
COC(=O)c1c(-c2ccc(OC)cc2)sc2cc3c(cc12)OCO3 | 49.1 | 91.7 | – | – | 33.4
O=C(OCC(=O)N1CCC(Cc2ccccc2)CC1)c1ccccc1O | · | 90 | – | – | –
CCc1ccc(NC(=O)c2onc(C)c2Cl)cc1 | 54.2 | – | – | – | –
COc1ccc(Nc2nc(-c3sc(C)nc3C)cs2)c(OC)c1 | – | · | – | – | –
O=C(C[C@@H]1C[C@H]2c3cc(NC(=O)CC4CC4)ccc3O[C@H]2[C@H](CO)O1)NCC(F)(F)F | – | · | · | · | ·
CCOc1ccccc1C(=O)NC(C)c1ccc2c(c1)OCO2 (configuration not stated) | – | – | 52.5 | – | ·
CCOC(=O)c1ccc(NC(=O)c2ccccc2[N+](=O)[O-])cc1 | 73 | – | – | – | –
COc1ccc(C#Cc2c(-c3ccc(OC)cc3)oc3ccc(-c4ccc(OC)cc4)cc23)cc1 | – | – | – | – | –
N#C[C@H]1[C@@H](c2ccc(C#CC3CC3)cc2)[C@H](CO)N1S(=O)(=O)c1ccccc1 | – | · | · | · | ·
COc1cccc(-c2cn(CC[C@H]3CC[C@@H](NC(=O)CN(C)C)[C@H](CO)O3)nn2)c1 | – | · | · | · | ·
COc1ccc(-c2csc(NC(CO)c3nc4ccccc4n3CCCO)n2)cc1 (configuration not stated) | – | – | 55 | – | –
O=C(CN1CCOCC1)NCC[C@@H]1CC[C@H](NC(=O)c2ccccc2F)[C@@H](CO)O1 | – | · | · | · | ·
C[C@@H]1CN([C@@H](C)CO)C(=O)c2cc(-c3ccccc3F)cnc2O[C@@H]1CN(C)C(=O)CN(C)C | – | · | · | · | ·
CNC[C@@H]1Oc2ccc(NC(=O)Cn3cnnn3)cc2C(=O)N([C@H](C)CO)C[C@@H]1C | – | · | · | · | ·
SMILES | esBAF inh | MITF TRPM1 HTS | AHR act | GAA850 FXN act | Wnt act
Cc1cc2n(n1)C(c1ccccc1)Nc1ccccc1-2 (configuration not stated) | – | – | – | – | –
O=C(COc1ccc(Br)cc1)N1CCc2ccccc21 | · | 99 | – | – | –
CCn1c(=N)n(CC(=O)c2ccc(Cl)c(Cl)c2)c2ccccc21 | · | – | 65 | – | –
CCc1ccccc1Nc1nc(-c2cccnc2)cs1 | – | · | – | – | –
COn1c(C)c(C(C)=O)c2c3no[n+]([O-])c3ccc21 | – | – | – | – | ·
Clc1ccc2nc(-c3cccc(Br)c3)c(Cc3ccsc3)n2c1 | – | · | · | · | –
CN(C)C(=O)C[C@H]1CC[C@@H]2[C@H](COC[C@@H](O)CN2CC2CC2)O1 | – | · | · | · | ·
